Among the data in PubChem BioAssay (NCI) are growth values, retold here.

Structures are written as SMILES. This is part of a sample that, as a whole, favours compounds with a hit. Of some 83,000 tested, about 20% had one in any assay.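 Assay: single dose, 48 h. Readout: percent growth (0 = no net growth; negative = cell death). Active: <10.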 Calls of active or inactive are those of the source.

The test system of the test is HL-60(TB) leukemia. The test can be described thus: NCI-60 one-dose screen, 48 h (100 = growth as untreated, 0 = no growth, -100 = all killed). The following applies: 10 µM unless noted.
In the case of `N#CCCCCCCCCCCC#N`, the growth is 98.7% (inactive).

Turning to `CCCCCCCCCCCCCCCC(=O)OCC1OC(n2cnc3c(=S)nc(N)[nH]c32)C(OC(=O)CCCCCCCCCCCCCCC)C1OC(=O)CCCCCCCCCCCCCCC` (stereo not given), the growth is 86% (inactive).

On to `OC(c1cc(-c2ccc(Cl)cc2)nc2c(Cl)cccc12)C1CCCCN1` (stereo not given), for which the growth was -67% (active).

Regarding `Oc1cc(O)c(Br)cc1Br`, the growth is 104% (inactive).

Regarding `CC(C)(C)c1ccc(S(=O)(=O)O)s1`, the growth is 82.5% (inactive).

Turning to `O=C(CSc1nccc(Nc2ccc(S(=O)(=O)Nc3nccs3)cc2)n1)c1ccc(F)cc1`, the growth was 104% (inactive).

For the compound `C#CCN1C(=O)/C(=c2\sc3n(c2=O)C2C(NN=3)N(CC)C(=O)N2CC)c2ccccc21` (stereo not given), the growth was -29.4% (active).

Turning to `CC[C@H](CO)Nc1nc(NCc2ccccc2)c2ncn(C(C)C)c2n1`, the growth was 48.1% (inactive).

With `NC(N)=Nc1ccc(/C=C2\C=Cc3ccccc32)cc1`, the growth is 61.6% (inactive).

For `COc1ccc2nc(NNC(=O)c3cnccn3)c3cccn3c2c1`, the growth is -27.1% (active).

Consider `C/C(=C\CCc1ccsc1)CC/C=C(\C)CCCN1CCSCC1`, for which the growth is 67.7% (inactive).

Turning to `Cc1ccc(-c2nc(N3CCN(C(=O)Nc4ccc(Cl)c(C(F)(F)F)c4)CC3)c3ccccc3n2)cc1`, the growth is 98.9% (inactive).

Turning to `CCCn1nc(C(=O)N2CCCCC2)c2c1CCC(N1CCC(c3ccncc3)CC1)C2` (stereo not given), the growth is 96.6% (inactive).

For `C=CCn1c(SCC(=O)Nc2ccc(C(=O)/C=C/c3ccc(Cl)cc3)cc2)nnc1-c1ccc(Br)cc1`, the growth was 76.2% (inactive).

For `COc1ccc(-c2cc(-c3cc(OC)c(OC)c(OC)c3)c(C#N)c(=O)n2CCCCC(=O)O)cc1`, the growth is 103% (inactive).

With `COc1cc2c(cc1OC)-c1ccc3cc4c(cc3c1N(CCCN(C)C)C2)OCO4`, the growth was 30.4% (inactive).

On to `CCOC(=O)c1c(NC(=O)c2ccc(OC)cc2)sc2c(CN(C)C)c(O)ccc12`, for which the growth was 1.3% (active).

`N#Cc1c(-c2ccccc2)nc2c(c(-c3ccccc3)nn2-c2ccccc2)c1-c1ccc(N2CCCCC2)cc1`: the growth was 95.8% (inactive).

In the case of `O=C(N/N=C/c1ccc([N+](=O)[O-])cc1)c1ccc(Br)o1`, the growth was 123% (inactive).

`Fc1cc2[nH]ncc2c2c3c(c(-c4cn[nH]c4C(F)(F)F)nc12)C1CCC3C1` (stereo not given): the growth is 1.63% (active).

Regarding `CCCCCCCCCCCCCCCCN(C(C)c1ccccc1)S(=O)(=O)c1ccc(OC)c(N)c1` (stereo not given), the growth is 98.2% (inactive).

As for `CN(C)c1ccc(/C=N/NC(=O)c2ccccc2Nc2cccc(C(F)(F)F)c2)cc1`, the growth was 92.1% (inactive).

As to `CCCCCc1ccc(S(=O)(=O)Nc2ccc3nc(N)oc3c2)cc1`, the growth was 28.9% (inactive).

For `CCN1/C(=C/C(C)=C/c2sc3ccc4ccccc4c3[n+]2CC)Sc2ccc3ccccc3c21`, the growth is -52.1% (active).

For `COc1cc2ncnc(Oc3cccc(NC(=O)Nc4cc(C(C)(C)C(F)(F)F)on4)c3)c2cc1OC`, the growth was 12.1% (inactive).

For the compound `C=CCc1c2c(c(OC)c3ccoc13)C(=O)/C(=C/c1ccccc1OC)O2`, the growth was 68.8% (inactive).

On to `COc1ccc(/C(=C\c2cc(OC)c(OC)c(OC)c2)C(=O)N2CCCNCC2)cc1`, for which the growth was 96.4% (inactive).

Regarding `Clc1ccc(N/N=C(\c2ccccc2)c2ccccn2)nc1`, the growth was -28.3% (active).

For the compound `N/C(=N\OC(=O)c1ccccc1)C(C(=O)NOC(=O)c1ccccc1)C1CCCCC1` (stereo not given), the growth is 1.73% (active).

Take `CN1C(=O)NC(Cc2c[nH]c3c(Cl)cccc23)C1=O` (stereo not given): the growth is 98.6% (inactive).

Consider `Clc1cccc(Cl)c1C(Nc1nc2ccccc2s1)Nc1nc2ccccc2s1`, for which the growth is 105% (inactive).

Regarding `COc1cccc(C(=O)NCCCNc2cc(-c3cn(-c4ccccc4)nc3-c3cccc(OC)c3)ccn2)c1`, the growth was 22.7% (inactive).

For the compound `CC/C=C\C[C@H](F)C/C=C1/C(=O)C=C[C@@H]1C/C=C\CCCC(=O)O`, the growth was -16.1% (active).

As for `O=C(O)Cc1ccc(Cl)cc1`, the growth is 22.4% (inactive).

As to `COc1ccc(C/C(C)=C(\c2ccc(OCCN3CCCCCC3)cc2)c2ccc(OC(=O)C3CCCCC3)cc2)cc1`, the growth is 17.1% (inactive).

Take `Nc1ccc(Cl)cn1`: the growth is 100% (inactive).

As for `O=C(COc1cccc(/C=C2\COc3ccccc3C2=O)c1)c1ccccc1`, the growth was 40.3% (inactive).

In the case of `CSc1[nH]c2ncnc(N)c2c1C#N`, the growth was 112% (inactive).

In the case of `Cn1c(I)c(C#CCO[Si](C)(C)C(C)(C)C)c(=O)[nH]c1=O`, the growth was -41.2% (active).

On to `COc1cc(OC)c(NC(=O)C(Sc2nc(C)cc(C)c2C#N)c2ccccc2)cc1Cl` (stereo not given), for which the growth was 94.1% (inactive).
